According to PubChem BioAssay (NCI):
Compounds without any hit were thinned out: in the full panel of roughly 79,000, 15% have a hit. The source made the active and inactive calls. Rule as the data show it: active = growth inhibition above about 70%; inactive = the rest.

What was measured:
[1] = NCI Yeast Anticancer Drug Screen. Data for the rad50 strain (AID 155);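 also: 0% = growth of vehicle-only cultures of the same strain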; conditions: S. cerevisiae rad50 strain growth inhibition, hits give high values
In short: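 Relative growth inhibition (compound vs vehicle) was measured in yeast with a defined repair-gene alteration.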

[2] = NCI Yeast Anticancer Drug Screen. Data for the mec2-1 strain (AID 157); conditions: S. cerevisiae mec2-1 strain, hits give high values
In short: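 Test agents were screened against the mec2-1 yeast strain, with defined DNA repair or cell cycle alteration. Growth was scored as inhibition against vehicle-only controls.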

[3] = NCI Yeast Anticancer Drug Screen. Data for the sgs1 mgt1 strain (AID 161);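 also: 0% = growth of cultures given vehicle only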; conditions: S. cerevisiae sgs1 mgt1 strain, hits give high values
In short: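 Inhibition of yeast growth, normalised to vehicle-treated controls, is reported for a strain bearing genetic alterations in DNA damage repair.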

[4] = NCI Yeast Anticancer Drug Screen. Data for the cln2 rad14 strain (AID 165);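 also: 0% = growth equal to vehicle treated cultures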; conditions: S. cerevisiae cln2 rad14 strain, hits give high values
In short: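 Growth of compound-exposed yeast (cln2 rad14 genotype) measured and expressed as inhibition relative to vehicle.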

[5] = NCI Yeast Anticancer Drug Screen. Data for the bub3 strain (AID 167); conditions: S. cerevisiae bub3 mutant strain, hits give high values
In short: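 Screening used yeast with an engineered genetic alteration affecting cell cycle control. Compound-exposed cultures were compared with vehicle cultures, and reduced growth was taken as inhibition.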

[6] = NCI Yeast Anticancer Drug Screen. Data for the mlh1 rad18 strain (AID 175); conditions: S. cerevisiae mlh1 rad18 strain growth inhibition, hits give high values
In short: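 In this whole-cell yeast screen, a strain with altered DNA damage repair is challenged with compound, and its growth is measured against matched vehicle-treated controls.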

[7] = at 5.0 µM (retest, dose inferred, filed as 0.5)
[8] = at 50.0 µM (retest, dose inferred, filed as 5.0)

Measured: growth inhibition

COc1cc(C2CC(C)(OC)Oc3cc4c(cc32)OCO4)cc(OC)c1O (stereo not drawn)
inactive: [1]; [7] 1% | [1]; [8] 55% | [1]; at 50.0 µM 14.9% | [2]; [7] 2% | [2]; [8] 16% | [2]; at 50.0 µM -5.5% | [3]; [7] -3% | [3]; [8] 50% | [3]; at 50.0 µM 28.8% | [4]; [7] 12% | [4]; [8] 37% | [4]; at 50.0 µM 4.55% | [5]; [7] 10% | [5]; [8] 55% | [5]; at 50.0 µM -2.1% | [6]; [7] 0% | [6]; [8] 63% | [6]; at 50.0 µM 31.2%

COc1ccc(C(c2cc3c(cc2O)OCO3)N2CCOCC2)c(OC)c1OC (stereo not drawn)
active: [1]; [8] 96% | [1]; at 50.0 µM 95.5% | [2]; [8] 97% | [2]; at 50.0 µM 99.6% | [3]; [8] 74% | [5]; [8] 87% | [5]; at 50.0 µM 98.7% | [6]; at 50.0 µM 83%
inactive: [1]; [7] 4% | [2]; [7] 4% | [3]; [7] 0% | [3]; at 50.0 µM 62.9% | [4]; [7] -6% | [4]; [8] 63% | [4]; at 50.0 µM 24.4% | [5]; [7] 0% | [6]; [7] 2% | [6]; [8] 63%

Oc1ccc(Cl)cc1-c1ccccc1
inactive: [1]; [7] -1% | [2]; [7] -15% | [3]; [7] -13% | [4]; [7] -48% | [4]; [8] 68% | [5]; [7] 1% | [5]; [8] 68% | [6]; [7] 11%
active: [1]; [8] 86% | [1]; at 50.0 µM 94.1% | [2]; [8] 83% | [2]; at 50.0 µM 97% | [3]; [8] 76% | [3]; at 50.0 µM 90.2% | [4]; at 50.0 µM 74.2% | [5]; at 50.0 µM 94.7% | [6]; [8] 91% | [6]; at 50.0 µM 91.7%

NC(=S)Nc1c(Br)cc(Br)cc1Br
active: [1]; [8] 91% | [2]; [8] 90% | [3]; [8] 84% | [4]; [8] 88% | [5]; [8] 80% | [5]; at 50.0 µM 74% | [6]; [8] 88%
inactive: [1]; [7] -1% | [1]; at 50.0 µM 62.5% | [2]; [7] 1% | [2]; at 50.0 µM 33.5% | [3]; [7] -1% | [3]; at 50.0 µM 34.8% | [4]; [7] 3% | [4]; at 50.0 µM 23.1% | [5]; [7] -6% | [6]; [7] 2% | [6]; at 50.0 µM 47%

COc1cccc(/C=C2/Sc3scc(-c4ccccc4)[n+]3C2=O)c1O
inactive: [1]; [7] 14% | [1]; [8] 20% | [2]; [7] -9% | [2]; [8] 21% | [2]; at 50.0 µM 55.6% | [3]; [7] -5% | [3]; [8] 23% | [4]; [7] -12% | [4]; [8] 18% | [4]; at 50.0 µM 61.8% | [5]; [7] -17% | [5]; [8] 64% | [6]; [7] 12% | [6]; [8] 66%
active: [1]; at 50.0 µM 80.4% | [3]; at 50.0 µM 82.3% | [5]; at 50.0 µM 93.1% | [6]; at 50.0 µM 94.1%

O=C1OS(=O)(=O)c2cc3c(cc21)C1C(C2C3C3(Cl)C(Cl)=C(Cl)C2(Cl)C3(Cl)Cl)C2(Cl)C(Cl)=C(Cl)C1(Cl)C2(Cl)Cl (stereo not drawn)
inactive: [1]; [7] -18% | [1]; [8] 58% | [2]; [7] 48% | [3]; [7] 55% | [4]; [7] 8% | [4]; at 50.0 µM 60.9% | [5]; [7] 3% | [6]; [7] 63%
active: [1]; at 50.0 µM 83.9% | [2]; [8] 72% | [2]; at 50.0 µM 71.8% | [3]; [8] 80% | [3]; at 50.0 µM 86.6% | [4]; [8] 77% | [5]; [8] 81% | [5]; at 50.0 µM 74% | [6]; [8] 91% | [6]; at 50.0 µM 73.8%
